From PubChem
GLS inh: inhibitors of human glutaminase (GLS). O94925. GLS enzymatic activity, qHTS titration. Potency, µM (top dose mostly 45.5 µM), most hits filed as inhibitors. 0.21% of 410,000 active. AID 624170
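Human kidney-isoform GLS in 45 mM KH2PO4 pH 8.2, 0.02% Tween-20, with compound, started with 1mM L-Glutamine (added stock). Glutamate oxidase/HRP/Amplex red coupled fluorescence read at start and after 30 min at RT.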
L3MBTL1 inh-1: inhibitors of human L3MBTL1 | Potency, µM (highest dose often 57.1 µM), actives largely listed as inhibitors | 0.66% of 230,000 active | AID 485360 | AlphaScreen L3MBTL1–H3K9me1 peptide binding; note: nearly all actives have a fitted effect of over 60% in size
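First, the protein-peptide complex forms for 30 min at room temperature (L3MBTL1 50 nM, biotinylated H3K9me1 peptide 75 nM). Next, compounds are pin-transferred and incubated 30 min. Finally, AlphaScreen beads are added and read after 30 min.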
BAZ2B block: BAZ2B (human) inhibition. Q9UIF8. AID 504333. 4.4% of 360,000 active. Potency, µM (series often up to 114 µM), usual class: inhibitors. AlphaScreen BAZ2B-H3K14Ac peptide displacement; note: nearly all actives have a fitted effect of over 60% in size
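AlphaScreen displacement: compounds (up to 110uM) incubated 30 min at room temperature with a preformed 50 nM BAZ2B/50 nM biotinylated H3K14Ac peptide complex in PBS pH 7.4 with Tween-20. Donor and acceptor beads at 10 ug/mL final added, 20 min light-protected before reading.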
JMJD2A Tudor: inhibitors of human JMJD2A Tudor domain. AlphaScreen JMJD2A-Tudor / H3K4me3 peptide binding. O75164. 4.4% of 390,000 active. AID 504339. Potency, µM (doses to about 114 µM), actives largely listed as inhibitors; note: nearly all actives have a fitted effect of over 50% in size
HP1b binding inh: blocks HP1-beta chromodomain binding to methylated histone tails | AID 540317 | AlphaScreen HP1-beta / biotin-H3K9me3 peptide binding | 0.56% of 390,000 active | Potency, µM (titrated, usually from 114 µM), actives largely listed as inhibitors; note: nearly all actives have a fitted effect of over 70% in size
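AlphaScreen: HP1-beta (50 nM) preformed 30 min with biotin-H3(1-18)K9me3 peptide (50 nM) in PBS pH 7.4, 0.01% Tween-20. Compound added for 30 min at RT, then streptavidin donor/nickel chelate acceptor beads (10 ug/mL) for 30 min.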
G9a inh-1: inhibitors of human histone lysine methyltransferase G9a | Potency, µM (titrated, usually from 102 µM), most hits filed as inhibitors | Q96KQ7 | G9a H3K9 monomethylation, AlphaScreen, 2 h | AID 504332 | 8.8% of 350,000 active; note: nearly all actives have a fitted effect of over 75% in size
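AlphaScreen detection with an anti-monomethyl H3K9 antibody quantified product after a 2 h room-temperature reaction containing 500 nM biotinylated H3K9 peptide, 20 µM SAM and 20 nM enzyme, which had been preincubated 15 min with compound.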
L3MBTL1 inh-2: blocks human L3MBTL1 methyl-lysine binding | 91% of 500 active | shares compounds with L3MBTL1 inh-1 | L3MBTL1 methyl-lysine binding inhibition, biochemical qHTS | Potency, µM, actives largely listed as inhibitors | AID 540279; note: nearly all actives have a fitted effect of over 70% in size
L3MBTL1 ctr: counter-screen for L3MBTL1 inhibitors: AlphaScreen signal interference; shares compounds with L3MBTL1 inh-1; AlphaScreen counterscreen, signal inhibition; Potency, µM (doses to about 57.1 µM), most hits filed as inhibitors; 500 tested, under 10 active; AID 602224
ME-1 prolif: ME-1 cell growth inhibition; shares compounds with BAZ2B block; ME-1 cell proliferation, ATP luminescence, 48 h; Potency, µM (series often up to 56.1 µM), hits mostly inhibitors; 20% of 140 active
G9a inh-2: confirmation of human histone methyltransferase G9a inhibitors; Potency, µM, hits mostly inhibitors; 89% of 370 active; G9a H3K9 monomethylation, AlphaScreen, 2 h; AID 588344; shares compounds with JMJD2A Tudor; note: nearly all actives have a fitted effect of over 65% in size
Hits are given with their value; ! = not active in a repeat; [ ] = dose if it differs, or a comment. Hits are enriched below; roughly 10% of the tested compounds scored in any of these assays. Calls come from the whole dose curve; as a rule, active = well fitted curve in the direction sought with a large enough effect; inconclusive = small, poorly fitted or top-dose-only effect, or another doubt; inactive = no such curve, though single readings can be large; an effect the other way counts as inactive or inconclusive.

Screening COc1ccc(N=Cc2c(O)n(-c3ccc(C)cc3)c(=O)[nH]c2=O)cc1 returned GLS inh inactive, L3MBTL1 inh-1 inactive, BAZ2B block inactive, JMJD2A Tudor inactive, HP1b binding inh inactive and G9a inh-1 inactive.
Screening Cc1cc(/C=C2\C(=O)NC(=O)N(Cc3ccccc3)C2=O)c(C)n1-c1ccc(Cl)c(C(=O)O)c1 returned GLS inh 10µM, L3MBTL1 inh-1 4.47µM, BAZ2B block 31.6µM, JMJD2A Tudor 44.7µM, HP1b binding inh inactive, G9a inh-1 12.6µM, L3MBTL1 inh-2 0.752 and L3MBTL1 ctr inactive.
For Cc1cc(/C=C2\C(=O)NC(=O)N(Cc3ccccc3Cl)C2=O)c(C)n1-c1ccc(C(=O)O)cc1 the results were GLS inh inactive, L3MBTL1 inh-1 28.2µM, BAZ2B block 50.1µM, JMJD2A Tudor inconclusive, HP1b binding inh 70.8µM, G9a inh-1 25.1µM, L3MBTL1 inh-2 5.32 and L3MBTL1 ctr inactive.
CN(N=O)c1cc(O)ccc1O was read as JMJD2A Tudor 6.31µM, HP1b binding inh inconclusive, G9a inh-1 0.597µM and ME-1 prolif 39.8µM.
For C=CCC1(C(C)CCC)C(=O)NC(=O)NC1=O (stereo not drawn) the results were GLS inh inactive.
`Cc1cc(N2CCNCC2)nc2ccccc12` gave GLS inh inactive, L3MBTL1 inh-1 inactive, BAZ2B block inactive, JMJD2A Tudor inactive, HP1b binding inh inactive, G9a inh-1 inconclusive and G9a inh-2 inconclusive.
`O=C1NC(=S)N(C2CC2)C(=O)/C1=C/c1ccc2c(c1)CCN2CCCCl` gave GLS inh inactive, L3MBTL1 inh-1 31.6µM, BAZ2B block 31.6µM, JMJD2A Tudor 44.7µM, HP1b binding inh inconclusive, G9a inh-1 11.2µM, L3MBTL1 inh-2 4.23 and L3MBTL1 ctr inactive.
Cc1ccc(C)c(S(=O)(=O)c2nnn3c2nc(N2CCN(C)CC2)c2sccc23)c1 was read as GLS inh inactive, BAZ2B block inconclusive, JMJD2A Tudor inactive, HP1b binding inh inactive and G9a inh-1 inactive.
For CCN(CC)CCCN=C(C)c1c(O)n(C2CCCCC2)c(=O)[nH]c1=O the results were GLS inh inactive, BAZ2B block inactive, JMJD2A Tudor inactive, HP1b binding inh inactive and G9a inh-1 inactive[12.7 µM].
`O=C1NC(=O)N(Cc2ccc(F)cc2)C(=O)/C1=C\c1ccoc1` gave GLS inh inconclusive, L3MBTL1 inh-1 20µM, BAZ2B block 50.1µM, JMJD2A Tudor 79.4µM, HP1b binding inh inconclusive, G9a inh-1 39.8µM, L3MBTL1 inh-2 7.52 and L3MBTL1 ctr inactive.
`NCC(CC(=O)O)c1ccc(Cl)s1` (stereo not drawn) gave G9a inh-1 inactive.
For Cc1cc(/C=C2\C(=O)NC(=O)N(Cc3ccco3)C2=O)c(C)n1-c1ccc(C(=O)O)cc1 the results were GLS inh inactive, L3MBTL1 inh-1 28.2µM, BAZ2B block 50.1µM, JMJD2A Tudor inactive, HP1b binding inh inconclusive, G9a inh-1 50.1µM, L3MBTL1 inh-2 13.4 and L3MBTL1 ctr inactive.
For CCCCc1ccc(C(=O)O)nc1 the results were GLS inh inactive, L3MBTL1 inh-1 8.91µM, BAZ2B block 3.98µM, JMJD2A Tudor inactive, HP1b binding inh inactive, G9a inh-1 5.97µM! and ME-1 prolif inconclusive.
`Cc1cc(C)c(-n2c(O)c(C=NCCN3CCOCC3)c(=O)[nH]c2=O)c(C)c1` gave GLS inh inactive, L3MBTL1 inh-1 inactive, BAZ2B block inactive, JMJD2A Tudor inactive, HP1b binding inh inactive and G9a inh-1 inactive.
`Cc1cccc(-n2c(O)c(/C=N/Nc3nc4c(c(=O)n(C)c(=O)n4C)n3C)c(=O)[nH]c2=S)c1` gave GLS inh inactive, L3MBTL1 inh-1 inactive, BAZ2B block inconclusive, JMJD2A Tudor inconclusive, HP1b binding inh inactive, G9a inh-1 inconclusive and ME-1 prolif inactive.
`C=C1CC[C@H](O)C/C1=C/C=C1\CCC[C@]2(C)[C@H]1CC[C@H]2[C@@H](C)CCCC(C)C` gave G9a inh-1 inactive[21.5 µM] and ME-1 prolif inactive.
Screening CCCCNC(=O)Oc1c(Br)cc2sc(=O)oc2c1Br returned BAZ2B block 50.1µM, G9a inh-1 8.91µM and ME-1 prolif inconclusive.
CN1CCC(N2CC3CC(C2)c2cccc(=O)n2C3)CC1 (stereo not drawn) was read as GLS inh inactive, L3MBTL1 inh-1 39.8µM, BAZ2B block inactive, JMJD2A Tudor inactive, HP1b binding inh inactive, G9a inh-1 inconclusive, L3MBTL1 inh-2 26.7 and L3MBTL1 ctr inactive.
`Cc1ccc(-c2cc(C(F)F)n3ncc(C(=O)N4CCc5ccccc5C4)c3n2)cc1` gave GLS inh inactive, L3MBTL1 inh-1 inactive, BAZ2B block inactive, JMJD2A Tudor inactive, HP1b binding inh inactive and G9a inh-1 inactive.
Screening COc1ccc(-c2noc(CN3C(=O)c4ccccc4C3=O)n2)cc1 returned GLS inh inactive, L3MBTL1 inh-1 inactive, BAZ2B block inactive, JMJD2A Tudor inactive, HP1b binding inh inactive and G9a inh-1 inconclusive.
Screening COC1CC(=C(c2cccs2)c2cccs2)C[N+](C)(C)C1 (stereo not drawn) returned GLS inh inactive and G9a inh-1 inactive[12.7 µM].
Screening COC(=O)c1ccccc1N=Cc1c(O)[nH]c(=O)[nH]c1=O returned GLS inh inactive, BAZ2B block inactive, JMJD2A Tudor inactive, HP1b binding inh inactive and G9a inh-1 inconclusive.
Screening Oc1ccc(Cl)cc1Sc1cc(Cl)ccc1O returned GLS inh inactive, JMJD2A Tudor inconclusive and HP1b binding inh inactive.
For CCn1nc(-c2ccccc2)nc2c(=O)n(C)c(=O)nc1-2 the results were GLS inh inactive, L3MBTL1 inh-1 0.708µM, BAZ2B block inactive, JMJD2A Tudor inactive, HP1b binding inh inactive, G9a inh-1 inconclusive and ME-1 prolif 11.2µM.
Screening Cc1ccc(OCC(=O)NCCN2CCN(C(=O)COc3ccc(C)cc3)CC2)cc1 returned GLS inh inactive, L3MBTL1 inh-1 inactive, BAZ2B block inactive, JMJD2A Tudor inactive, HP1b binding inh inactive and G9a inh-1 inactive.
For CC12CCC3C(=CCc4cc(O)ccc43)C1CCC2=O (stereo not drawn) the results were G9a inh-1 inactive[2.33 µM].
Screening CCOc1ccc(N2C(=O)/C(=C/c3ccc(C)o3)C(=O)NC2=S)cc1 returned GLS inh inconclusive, L3MBTL1 inh-1 22.4µM, BAZ2B block inconclusive, JMJD2A Tudor 25.1µM, HP1b binding inh inconclusive, L3MBTL1 inh-2 2.67 and L3MBTL1 ctr inactive.
